Holding throughout (test): DAPPL (digital affinity profiling via proximity ligation, sequencing); 10 mM Tris-HCl pH 7.5, 50 mM NaCl, 1 mM DTT, 4% glycerol, room temperature, 30 min; GST-TFs on glutathione beads, 16-mer random dsDNA library, 0.1% formaldehyde crosslink after washing; high values mean tight binding
One test deals with T1, FLI1 (Homo sapiens, UniProt Q01543 1-452).
T1 sequence: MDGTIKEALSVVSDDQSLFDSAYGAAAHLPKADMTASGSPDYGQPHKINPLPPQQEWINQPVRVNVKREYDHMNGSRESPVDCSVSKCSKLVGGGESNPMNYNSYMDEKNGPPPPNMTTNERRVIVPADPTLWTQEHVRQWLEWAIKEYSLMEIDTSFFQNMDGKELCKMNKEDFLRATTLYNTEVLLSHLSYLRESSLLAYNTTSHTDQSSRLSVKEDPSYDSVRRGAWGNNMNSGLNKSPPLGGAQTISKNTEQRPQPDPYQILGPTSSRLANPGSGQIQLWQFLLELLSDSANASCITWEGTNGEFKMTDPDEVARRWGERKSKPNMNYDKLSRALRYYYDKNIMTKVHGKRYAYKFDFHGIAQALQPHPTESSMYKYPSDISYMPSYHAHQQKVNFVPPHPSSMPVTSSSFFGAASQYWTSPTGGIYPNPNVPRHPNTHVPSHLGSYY
Conditions: protein: recombinant; tags: N-terminal GST; dsDNA, one strand shown. The method in brief: (§1)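 Binding signal is given per hexamer as its read frequency for a factor divided by its frequency in the tag-only sample. GST-fused human transcription factors were expressed in yeast, captured on glutathione beads, barcoded with DNA and pooled with that sample, then incubated with 200 nmole of a 16-mer random double-stranded DNA library in Tris/NaCl/DTT/glycerol buffer for 30 min at room temperature. The pools were then washed, crosslinked, proximity-ligated, amplified by PCR and sequenced on an Illumina NextSeq500.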

A further test deals with T2, ELK1 (Homo sapiens, UniProt P19419 1-428).
T2 sequence: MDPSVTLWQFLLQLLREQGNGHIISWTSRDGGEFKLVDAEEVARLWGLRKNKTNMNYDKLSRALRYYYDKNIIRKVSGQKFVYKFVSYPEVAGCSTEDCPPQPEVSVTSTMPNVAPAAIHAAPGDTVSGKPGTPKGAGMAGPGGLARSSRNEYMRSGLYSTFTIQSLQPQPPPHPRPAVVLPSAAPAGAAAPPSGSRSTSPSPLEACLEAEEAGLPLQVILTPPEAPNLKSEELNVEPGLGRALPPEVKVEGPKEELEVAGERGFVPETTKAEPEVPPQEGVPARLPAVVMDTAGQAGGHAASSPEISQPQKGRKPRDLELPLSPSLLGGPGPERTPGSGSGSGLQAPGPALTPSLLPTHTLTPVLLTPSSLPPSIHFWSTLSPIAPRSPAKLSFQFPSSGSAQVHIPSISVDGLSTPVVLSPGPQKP
Conditions: protein: recombinant; tags: N-terminal GST; dsDNA, one strand shown. In a few lines:
as §1

The next test concerns the target T3, GABPA (Homo sapiens, UniProt Q06546 1-454).
T3 sequence: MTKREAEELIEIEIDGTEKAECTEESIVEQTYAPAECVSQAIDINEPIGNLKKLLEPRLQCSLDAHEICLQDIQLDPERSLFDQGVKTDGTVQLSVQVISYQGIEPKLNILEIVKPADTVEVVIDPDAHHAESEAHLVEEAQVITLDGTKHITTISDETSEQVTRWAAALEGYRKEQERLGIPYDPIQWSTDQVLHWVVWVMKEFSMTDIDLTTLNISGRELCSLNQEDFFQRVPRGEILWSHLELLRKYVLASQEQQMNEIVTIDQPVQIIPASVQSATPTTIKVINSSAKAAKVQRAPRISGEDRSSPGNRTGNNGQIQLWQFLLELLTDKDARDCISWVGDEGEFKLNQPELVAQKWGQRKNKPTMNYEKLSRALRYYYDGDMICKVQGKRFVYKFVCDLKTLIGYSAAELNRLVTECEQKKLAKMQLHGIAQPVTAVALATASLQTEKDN
Conditions: protein: recombinant; tags: N-terminal GST; dsDNA, one strand shown. The method in brief:
as §1

A further test concerns the target T4, ERG (Homo sapiens, UniProt P11308 1-479).
T4 sequence: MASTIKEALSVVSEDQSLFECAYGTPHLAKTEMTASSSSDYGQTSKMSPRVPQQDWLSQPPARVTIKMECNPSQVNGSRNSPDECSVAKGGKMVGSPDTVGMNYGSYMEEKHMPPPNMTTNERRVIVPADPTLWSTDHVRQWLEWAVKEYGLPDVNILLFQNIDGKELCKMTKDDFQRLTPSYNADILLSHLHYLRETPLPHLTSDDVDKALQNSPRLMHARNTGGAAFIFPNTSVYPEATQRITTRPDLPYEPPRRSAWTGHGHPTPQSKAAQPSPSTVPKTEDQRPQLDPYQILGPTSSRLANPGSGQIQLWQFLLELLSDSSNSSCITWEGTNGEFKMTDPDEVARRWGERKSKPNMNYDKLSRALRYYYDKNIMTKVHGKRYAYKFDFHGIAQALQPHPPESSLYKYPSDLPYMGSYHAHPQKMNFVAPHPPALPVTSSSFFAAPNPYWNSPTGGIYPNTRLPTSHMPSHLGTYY
Conditions: protein: recombinant; tags: N-terminal GST; dsDNA, one strand shown. The method in brief: as §1

A further test has as its target ELF1 (Homo sapiens, UniProt P32519 1-619). The conditions noted are these: protein: recombinant; tags: N-terminal GST; dsDNA, one strand shown. The method in brief: as §1
The target in the next test is T5, EHF (Homo sapiens, UniProt Q9NZC4 1-300).
T5 sequence: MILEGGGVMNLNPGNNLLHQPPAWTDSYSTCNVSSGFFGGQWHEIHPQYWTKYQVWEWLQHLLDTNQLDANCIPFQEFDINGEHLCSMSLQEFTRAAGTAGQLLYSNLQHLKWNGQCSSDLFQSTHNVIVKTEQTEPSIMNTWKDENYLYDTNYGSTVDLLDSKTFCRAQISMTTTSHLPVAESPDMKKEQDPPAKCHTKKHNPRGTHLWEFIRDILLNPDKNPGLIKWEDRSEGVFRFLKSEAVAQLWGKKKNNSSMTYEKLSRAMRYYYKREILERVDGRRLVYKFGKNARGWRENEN
The conditions noted are these: protein: recombinant; tags: N-terminal GST; dsDNA, one strand shown. In a few lines: as §1

The next test addresses SPI1 (Homo sapiens, UniProt P17947 1-270). The conditions noted are these: protein: recombinant; tags: N-terminal GST; dsDNA, one strand shown. The method in brief: as §1
A further test concerns the target SPIB (Homo sapiens, UniProt Q01892 1-262). The conditions noted are these: protein: recombinant; tags: N-terminal GST; dsDNA, one strand shown. In a few lines: as §1
The target of a further test is T6, ELK3 (Homo sapiens, UniProt P41970 1-407).
T6 sequence: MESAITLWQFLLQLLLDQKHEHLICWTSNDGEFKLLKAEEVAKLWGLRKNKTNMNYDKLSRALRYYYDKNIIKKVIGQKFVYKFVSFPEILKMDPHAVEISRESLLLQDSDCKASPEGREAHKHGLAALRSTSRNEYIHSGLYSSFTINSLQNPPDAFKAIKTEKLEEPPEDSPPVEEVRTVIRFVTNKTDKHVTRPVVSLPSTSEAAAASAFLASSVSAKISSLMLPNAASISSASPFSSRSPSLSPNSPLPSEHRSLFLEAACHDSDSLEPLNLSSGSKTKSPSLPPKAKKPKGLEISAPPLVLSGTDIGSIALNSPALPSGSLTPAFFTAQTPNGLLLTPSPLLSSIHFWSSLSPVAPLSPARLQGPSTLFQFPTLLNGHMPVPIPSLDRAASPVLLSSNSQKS
The conditions noted are these: protein: recombinant; tags: N-terminal GST; dsDNA, one strand shown. The method in brief:
as §1

A further test concerns the target T7, FEV (Homo sapiens, UniProt Q99581 1-238).
T7 sequence: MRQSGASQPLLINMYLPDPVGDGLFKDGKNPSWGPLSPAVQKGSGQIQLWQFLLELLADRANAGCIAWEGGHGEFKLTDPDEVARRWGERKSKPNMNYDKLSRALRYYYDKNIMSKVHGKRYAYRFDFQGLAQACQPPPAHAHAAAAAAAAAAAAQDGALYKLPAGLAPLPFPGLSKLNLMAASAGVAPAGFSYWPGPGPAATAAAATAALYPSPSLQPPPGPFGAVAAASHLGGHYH
The conditions noted are these: protein: recombinant; tags: N-terminal GST; dsDNA, one strand shown. In a few lines: as §1

For another test, the target named is ETV5 (Homo sapiens, UniProt P41161 1-510). Conditions: protein: recombinant; tags: N-terminal GST; dsDNA, one strand shown. The method in brief: as §1
The next test addresses HSF1 (Homo sapiens, UniProt Q00613 1-529). The conditions noted are these: protein: recombinant; tags: N-terminal GST; chain copies: 3; dsDNA, one strand shown. The method in brief:
as §1

Another test has as its target ELF4 (Homo sapiens, UniProt Q99607 1-663). The conditions noted are these: protein: recombinant; tags: N-terminal GST; dsDNA, one strand shown. In a few lines:
as §1

The target in the next test is T8, ELK4 (Homo sapiens, UniProt P28324-2 1-405).
T8 sequence: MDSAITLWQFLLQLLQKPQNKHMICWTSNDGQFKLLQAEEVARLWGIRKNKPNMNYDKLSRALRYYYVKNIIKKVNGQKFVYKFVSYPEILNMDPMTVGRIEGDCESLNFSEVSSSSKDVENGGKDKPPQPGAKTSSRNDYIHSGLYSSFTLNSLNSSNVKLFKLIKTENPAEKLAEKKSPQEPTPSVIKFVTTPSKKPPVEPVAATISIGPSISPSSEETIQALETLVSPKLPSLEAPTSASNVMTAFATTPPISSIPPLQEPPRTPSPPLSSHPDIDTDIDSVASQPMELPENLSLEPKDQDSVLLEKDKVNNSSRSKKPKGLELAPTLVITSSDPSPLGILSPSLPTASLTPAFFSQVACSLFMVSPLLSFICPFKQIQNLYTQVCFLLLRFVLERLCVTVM
The conditions noted are these: protein: recombinant; tags: N-terminal GST; dsDNA, one strand shown. The method in brief:
as §1

The target of the next test is T9, ETV2 (Homo sapiens, UniProt O00321 1-342).
T9 sequence: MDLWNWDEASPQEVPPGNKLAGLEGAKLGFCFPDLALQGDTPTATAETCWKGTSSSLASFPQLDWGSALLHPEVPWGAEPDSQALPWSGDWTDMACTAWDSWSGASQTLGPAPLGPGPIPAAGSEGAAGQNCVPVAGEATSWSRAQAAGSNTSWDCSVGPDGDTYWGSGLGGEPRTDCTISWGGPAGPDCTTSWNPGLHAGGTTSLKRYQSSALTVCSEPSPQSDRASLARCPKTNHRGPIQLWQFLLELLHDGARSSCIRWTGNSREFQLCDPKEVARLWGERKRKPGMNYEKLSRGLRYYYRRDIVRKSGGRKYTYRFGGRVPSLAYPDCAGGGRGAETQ
Conditions: protein: recombinant; tags: N-terminal GST; dsDNA, one strand shown. The method in brief:
as §1

The target of the next test is T10, ELF3 (Homo sapiens, UniProt P78545 1-371).
T10 sequence: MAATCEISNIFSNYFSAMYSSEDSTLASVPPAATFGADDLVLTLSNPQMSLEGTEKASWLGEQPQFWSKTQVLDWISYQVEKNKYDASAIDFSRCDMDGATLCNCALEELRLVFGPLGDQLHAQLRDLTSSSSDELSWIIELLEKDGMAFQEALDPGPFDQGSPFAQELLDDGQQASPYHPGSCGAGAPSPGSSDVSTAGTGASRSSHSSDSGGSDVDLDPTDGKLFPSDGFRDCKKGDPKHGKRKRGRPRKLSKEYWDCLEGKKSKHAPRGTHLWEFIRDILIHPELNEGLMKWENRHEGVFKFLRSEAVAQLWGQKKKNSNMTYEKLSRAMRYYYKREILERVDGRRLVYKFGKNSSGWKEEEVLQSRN
Conditions: protein: recombinant; tags: N-terminal GST; dsDNA, one strand shown. In a few lines: as §1

The target in a further test is ETV1 (Homo sapiens, UniProt P50549 1-477). Conditions: protein: recombinant; tags: N-terminal GST; dsDNA, one strand shown. In a few lines:
as §1

Chain of SPIB (Q01892 whole entry): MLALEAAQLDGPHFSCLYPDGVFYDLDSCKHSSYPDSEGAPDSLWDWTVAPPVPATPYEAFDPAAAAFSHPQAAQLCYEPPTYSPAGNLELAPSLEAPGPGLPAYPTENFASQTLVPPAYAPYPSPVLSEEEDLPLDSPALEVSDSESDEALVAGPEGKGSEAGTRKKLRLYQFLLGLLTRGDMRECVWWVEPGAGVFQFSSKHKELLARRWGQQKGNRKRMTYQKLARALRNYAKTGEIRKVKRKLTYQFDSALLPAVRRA
Chain of ETV5 (P41161 whole entry): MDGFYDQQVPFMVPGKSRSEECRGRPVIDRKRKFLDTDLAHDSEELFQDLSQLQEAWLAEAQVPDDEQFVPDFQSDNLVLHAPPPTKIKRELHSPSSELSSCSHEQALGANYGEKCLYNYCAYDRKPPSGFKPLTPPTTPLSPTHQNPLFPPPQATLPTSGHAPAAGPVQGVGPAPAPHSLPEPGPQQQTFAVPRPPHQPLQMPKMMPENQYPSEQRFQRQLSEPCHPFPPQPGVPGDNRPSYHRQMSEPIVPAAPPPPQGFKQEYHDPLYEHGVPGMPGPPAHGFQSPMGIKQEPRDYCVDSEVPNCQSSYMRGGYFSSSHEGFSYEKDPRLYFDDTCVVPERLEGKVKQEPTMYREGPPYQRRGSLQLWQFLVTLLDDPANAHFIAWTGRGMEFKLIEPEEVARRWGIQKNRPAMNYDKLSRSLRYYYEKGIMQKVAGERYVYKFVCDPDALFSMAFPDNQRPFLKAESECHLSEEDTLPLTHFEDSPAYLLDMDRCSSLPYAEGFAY
Chain of ETV1 (P50549 whole entry): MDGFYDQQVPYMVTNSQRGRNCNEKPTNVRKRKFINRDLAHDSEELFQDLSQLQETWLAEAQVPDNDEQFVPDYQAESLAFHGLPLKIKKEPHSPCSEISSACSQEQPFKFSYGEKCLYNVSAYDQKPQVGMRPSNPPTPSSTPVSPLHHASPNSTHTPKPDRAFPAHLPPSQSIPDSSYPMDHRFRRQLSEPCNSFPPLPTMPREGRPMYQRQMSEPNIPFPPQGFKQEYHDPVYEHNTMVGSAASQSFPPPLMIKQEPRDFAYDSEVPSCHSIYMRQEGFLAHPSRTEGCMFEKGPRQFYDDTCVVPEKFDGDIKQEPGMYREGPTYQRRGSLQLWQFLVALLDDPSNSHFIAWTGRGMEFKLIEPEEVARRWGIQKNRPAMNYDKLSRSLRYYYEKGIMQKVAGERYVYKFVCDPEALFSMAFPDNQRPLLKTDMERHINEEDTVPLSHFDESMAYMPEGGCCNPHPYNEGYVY
Chain of ELF4 (Q99607 whole entry): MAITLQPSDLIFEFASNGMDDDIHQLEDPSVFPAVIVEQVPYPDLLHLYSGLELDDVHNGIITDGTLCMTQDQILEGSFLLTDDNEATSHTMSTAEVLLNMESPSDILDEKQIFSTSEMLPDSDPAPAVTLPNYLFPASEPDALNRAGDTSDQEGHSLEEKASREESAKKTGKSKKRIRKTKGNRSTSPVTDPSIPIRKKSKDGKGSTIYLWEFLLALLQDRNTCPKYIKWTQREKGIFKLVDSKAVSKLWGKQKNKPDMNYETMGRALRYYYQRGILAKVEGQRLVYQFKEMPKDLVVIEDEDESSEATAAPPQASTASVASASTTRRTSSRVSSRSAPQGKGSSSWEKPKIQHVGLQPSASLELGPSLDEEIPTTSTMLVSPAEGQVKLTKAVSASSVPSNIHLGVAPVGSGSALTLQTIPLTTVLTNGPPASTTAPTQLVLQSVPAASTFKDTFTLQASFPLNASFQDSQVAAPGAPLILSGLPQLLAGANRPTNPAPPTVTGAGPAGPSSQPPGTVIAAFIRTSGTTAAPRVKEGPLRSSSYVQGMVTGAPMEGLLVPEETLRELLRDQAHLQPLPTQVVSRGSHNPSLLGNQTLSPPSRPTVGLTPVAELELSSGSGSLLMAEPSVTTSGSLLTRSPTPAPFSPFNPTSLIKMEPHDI
Chain of ELF1 (P32519 whole entry): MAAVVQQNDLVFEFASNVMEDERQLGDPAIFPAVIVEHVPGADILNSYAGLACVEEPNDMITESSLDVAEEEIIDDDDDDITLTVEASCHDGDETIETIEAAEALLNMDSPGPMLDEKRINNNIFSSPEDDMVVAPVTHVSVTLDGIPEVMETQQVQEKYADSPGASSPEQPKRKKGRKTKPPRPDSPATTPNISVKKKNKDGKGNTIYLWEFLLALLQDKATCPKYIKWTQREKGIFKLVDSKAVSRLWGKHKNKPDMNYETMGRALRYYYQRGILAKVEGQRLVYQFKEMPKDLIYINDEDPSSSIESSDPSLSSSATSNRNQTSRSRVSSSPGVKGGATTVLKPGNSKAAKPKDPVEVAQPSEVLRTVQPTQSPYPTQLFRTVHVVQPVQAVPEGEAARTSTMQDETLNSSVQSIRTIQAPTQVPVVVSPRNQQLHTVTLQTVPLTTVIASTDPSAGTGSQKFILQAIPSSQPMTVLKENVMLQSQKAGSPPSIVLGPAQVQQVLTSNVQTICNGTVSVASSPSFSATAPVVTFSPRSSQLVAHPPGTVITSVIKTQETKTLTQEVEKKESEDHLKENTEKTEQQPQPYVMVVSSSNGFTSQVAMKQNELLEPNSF
Chain of HSF1 (Q00613 whole entry): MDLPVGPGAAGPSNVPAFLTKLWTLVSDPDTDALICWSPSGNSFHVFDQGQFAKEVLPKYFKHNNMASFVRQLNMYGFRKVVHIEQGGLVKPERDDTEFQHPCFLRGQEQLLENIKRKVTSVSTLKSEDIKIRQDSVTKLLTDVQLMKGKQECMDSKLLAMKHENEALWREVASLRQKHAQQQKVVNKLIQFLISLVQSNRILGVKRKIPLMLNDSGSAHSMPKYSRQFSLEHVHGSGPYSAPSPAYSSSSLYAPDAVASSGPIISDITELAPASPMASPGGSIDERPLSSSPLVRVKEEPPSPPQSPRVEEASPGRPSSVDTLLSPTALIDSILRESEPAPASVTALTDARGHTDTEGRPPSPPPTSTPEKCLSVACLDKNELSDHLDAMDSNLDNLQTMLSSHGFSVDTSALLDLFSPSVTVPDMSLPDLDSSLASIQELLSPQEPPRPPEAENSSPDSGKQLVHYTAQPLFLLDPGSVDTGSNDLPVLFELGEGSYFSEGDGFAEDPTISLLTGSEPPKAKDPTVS

For CTGGCC, the binding signal with FLI1 is 1.22 fold enrichment (6-mer frequency, TF over GST control); with ELK1, 1.13 fold enrichment (6-mer frequency, TF over GST control); with GABPA, 1.19 fold enrichment (6-mer frequency, TF over GST control); in the test with ERG it was 1.29 fold enrichment (6-mer frequency, TF over GST control); in the test with ELF1 it was 1.23 fold enrichment (6-mer frequency, TF over GST control); in the test with EHF, 1.13 fold enrichment (6-mer frequency, TF over GST control). For the same sequence, the binding signal is 1.28 fold enrichment (6-mer frequency, TF over GST control) in the test with SPI1; 1.18 fold enrichment (6-mer frequency, TF over GST control) with SPIB; 1.06 fold enrichment (6-mer frequency, TF over GST control) with ELK3; 1.13 fold enrichment (6-mer frequency, TF over GST control) with FEV; 1.19 fold enrichment (6-mer frequency, TF over GST control) with ETV5; 1.01 fold enrichment (6-mer frequency, TF over GST control) with HSF1. The binding signal was 1.2 fold enrichment (6-mer frequency, TF over GST control) with ELF4; 1.35 fold enrichment (6-mer frequency, TF over GST control) in the test with ELK4; 1.04 fold enrichment (6-mer frequency, TF over GST control) with ETV2; 1 fold enrichment (6-mer frequency, TF over GST control) with ELF3; 1.15 fold enrichment (6-mer frequency, TF over GST control) in the test with ETV1.
